Tests used:
[1] = target: T1, CDK3/cyclin E (Homo sapiens) (UniProt P24864+O96020+Q00526); details: at 1 µM
[2] = target: T1, CDK3/cyclin E (Homo sapiens); details: at 10 µM
[3] = target: T2, Cyclin-dependent kinase 5/CDK5 activator 1 (Homo sapiens) (UniProt Q00535+Q15078); details: at 1 µM
Target sequence in this assay (Q00535 whole entry): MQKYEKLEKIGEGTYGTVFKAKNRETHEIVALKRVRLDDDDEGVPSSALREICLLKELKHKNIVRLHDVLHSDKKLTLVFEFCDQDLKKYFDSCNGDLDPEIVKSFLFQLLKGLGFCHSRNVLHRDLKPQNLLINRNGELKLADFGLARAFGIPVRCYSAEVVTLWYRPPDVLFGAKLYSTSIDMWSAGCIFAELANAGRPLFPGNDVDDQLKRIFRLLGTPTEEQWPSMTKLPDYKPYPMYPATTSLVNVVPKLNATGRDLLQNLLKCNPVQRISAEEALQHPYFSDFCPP
Target sequence in this assay (Q15078 99-307 partner limits assumed): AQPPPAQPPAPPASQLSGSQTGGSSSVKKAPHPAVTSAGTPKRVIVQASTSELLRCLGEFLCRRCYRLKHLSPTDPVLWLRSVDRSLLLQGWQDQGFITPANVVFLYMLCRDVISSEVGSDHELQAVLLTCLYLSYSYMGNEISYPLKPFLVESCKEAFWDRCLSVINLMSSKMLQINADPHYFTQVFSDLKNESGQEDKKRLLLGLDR

[4] = target: T2, Cyclin-dependent kinase 5/CDK5 activator 1 (Homo sapiens); details: at 10 µM
[5] = target: T3, CDK6/cyclin D3 (Homo sapiens) (UniProt P30281+Q00534); details: at 1 µM
[6] = target: T3, CDK6/cyclin D3 (Homo sapiens); details: at 10 µM
[7] = target: T4, Cyclin-dependent kinase 7/ cyclin H (Homo sapiens) (UniProt P51946+P50613); details: at 1 µM
[8] = target: T4, Cyclin-dependent kinase 7/ cyclin H (Homo sapiens); details: at 10 µM
[9] = target: T5, CDK9/cyclin T1 (Homo sapiens) (UniProt O60563+P50750); details: at 1 µM
[10] = target: T5, CDK9/cyclin T1 (Homo sapiens); details: at 10 µM
[11] = target: T6, Serine/threonine-protein kinase Chk1 (Homo sapiens) (UniProt O14757); details: at 1 µM
T6 sequence (whole entry): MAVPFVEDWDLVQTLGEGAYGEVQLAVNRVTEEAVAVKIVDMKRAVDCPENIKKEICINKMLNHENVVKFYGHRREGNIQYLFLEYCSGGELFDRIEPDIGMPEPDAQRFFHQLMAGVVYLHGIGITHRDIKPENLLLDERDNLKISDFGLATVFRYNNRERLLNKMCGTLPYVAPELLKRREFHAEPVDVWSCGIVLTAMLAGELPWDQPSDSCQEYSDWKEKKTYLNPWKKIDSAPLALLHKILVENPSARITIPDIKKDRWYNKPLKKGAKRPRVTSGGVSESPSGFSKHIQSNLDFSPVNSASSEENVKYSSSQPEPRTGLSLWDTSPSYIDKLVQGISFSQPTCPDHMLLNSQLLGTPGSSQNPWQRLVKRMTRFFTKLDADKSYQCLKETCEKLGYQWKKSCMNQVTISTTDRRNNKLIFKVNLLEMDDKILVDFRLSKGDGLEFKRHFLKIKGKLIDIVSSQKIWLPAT

[12] = target: T6, Serine/threonine-protein kinase Chk1 (Homo sapiens); details: at 10 µM
[13] = target: Serine/threonine-protein kinase Chk2 (Homo sapiens) (UniProt O96017); details: at 1 µM
Serine/threonine-protein kinase Chk2 (Homo sapiens), sequence (O96017 whole entry, canonical isoform): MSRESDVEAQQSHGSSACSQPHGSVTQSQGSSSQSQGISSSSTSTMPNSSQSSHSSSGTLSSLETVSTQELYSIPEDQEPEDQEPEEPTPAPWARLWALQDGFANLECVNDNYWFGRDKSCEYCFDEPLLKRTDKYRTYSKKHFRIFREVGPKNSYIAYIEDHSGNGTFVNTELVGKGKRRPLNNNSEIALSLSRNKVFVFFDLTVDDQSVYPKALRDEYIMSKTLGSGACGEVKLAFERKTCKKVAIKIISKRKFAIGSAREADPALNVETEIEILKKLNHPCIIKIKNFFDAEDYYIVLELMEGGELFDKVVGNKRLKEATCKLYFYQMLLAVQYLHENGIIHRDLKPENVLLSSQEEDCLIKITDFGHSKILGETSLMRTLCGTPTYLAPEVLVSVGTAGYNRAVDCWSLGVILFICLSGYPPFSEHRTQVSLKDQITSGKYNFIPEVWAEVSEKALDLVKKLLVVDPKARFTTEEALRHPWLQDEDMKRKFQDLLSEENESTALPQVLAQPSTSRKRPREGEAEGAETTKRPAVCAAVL

[14] = target: Serine/threonine-protein kinase Chk2 (Homo sapiens) (UniProt O96017); details: at 10 µM
[15] = target: Casein kinase I isoform gamma-1 (Homo sapiens) (UniProt Q9HCP0); details: at 10 µM
Casein kinase I isoform gamma-1 (Homo sapiens), sequence (Q9HCP0 whole entry, looked up, canonical isoform): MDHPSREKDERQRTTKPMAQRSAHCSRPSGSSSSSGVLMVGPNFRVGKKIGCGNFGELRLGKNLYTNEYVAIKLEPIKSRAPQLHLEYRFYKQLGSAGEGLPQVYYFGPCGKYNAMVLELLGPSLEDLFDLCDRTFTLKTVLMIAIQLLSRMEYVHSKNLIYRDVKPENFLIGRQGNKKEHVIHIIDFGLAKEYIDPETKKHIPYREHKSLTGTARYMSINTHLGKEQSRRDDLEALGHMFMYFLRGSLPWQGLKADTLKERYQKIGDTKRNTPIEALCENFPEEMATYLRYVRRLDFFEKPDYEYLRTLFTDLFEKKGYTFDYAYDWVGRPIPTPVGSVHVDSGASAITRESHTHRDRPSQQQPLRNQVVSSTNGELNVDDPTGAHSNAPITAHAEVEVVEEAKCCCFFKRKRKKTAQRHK

[16] = target: Casein kinase I isoform delta (Homo sapiens) (UniProt P48730); details: at 1 µM
Casein kinase I isoform delta (Homo sapiens), sequence (P48730 whole entry, looked up, canonical isoform): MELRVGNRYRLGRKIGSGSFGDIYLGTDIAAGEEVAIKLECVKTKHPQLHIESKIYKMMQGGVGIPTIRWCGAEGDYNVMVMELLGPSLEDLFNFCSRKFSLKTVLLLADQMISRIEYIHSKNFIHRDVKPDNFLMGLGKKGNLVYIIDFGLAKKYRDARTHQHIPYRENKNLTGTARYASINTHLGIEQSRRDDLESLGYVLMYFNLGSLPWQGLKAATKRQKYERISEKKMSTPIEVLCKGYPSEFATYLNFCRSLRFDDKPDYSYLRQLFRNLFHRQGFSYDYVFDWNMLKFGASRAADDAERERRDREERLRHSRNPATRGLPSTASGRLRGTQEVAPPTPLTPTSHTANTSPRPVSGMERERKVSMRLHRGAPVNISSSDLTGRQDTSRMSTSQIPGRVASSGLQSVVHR

[17] = target: Casein kinase I isoform delta (Homo sapiens) (UniProt P48730); details: at 10 µM
[18] = target: T2, Cyclin-dependent kinase 5/CDK5 activator 1 (Homo sapiens); details: at 1 µM; remark: listed apart in the source
Target sequence in this assay (Q00535 whole entry): as the sequence (Q00535 whole entry) above
Target sequence in this assay (Q15078 99-307 partner limits assumed): as the sequence (Q15078 99-307 partner limits assumed) above

[19] = target: T2, Cyclin-dependent kinase 5/CDK5 activator 1 (Homo sapiens); details: at 10 µM; remark: listed apart in the source
Target sequence in this assay (Q00535 whole entry): as the sequence (Q00535 whole entry) above
Target sequence in this assay (Q15078 99-307 partner limits assumed): as the sequence (Q15078 99-307 partner limits assumed) above

[20] = target: Casein kinase I isoform gamma-1 (Homo sapiens) (UniProt Q9HCP0); details: at 1 µM

T1 sequence (O96020 whole entry, looked up): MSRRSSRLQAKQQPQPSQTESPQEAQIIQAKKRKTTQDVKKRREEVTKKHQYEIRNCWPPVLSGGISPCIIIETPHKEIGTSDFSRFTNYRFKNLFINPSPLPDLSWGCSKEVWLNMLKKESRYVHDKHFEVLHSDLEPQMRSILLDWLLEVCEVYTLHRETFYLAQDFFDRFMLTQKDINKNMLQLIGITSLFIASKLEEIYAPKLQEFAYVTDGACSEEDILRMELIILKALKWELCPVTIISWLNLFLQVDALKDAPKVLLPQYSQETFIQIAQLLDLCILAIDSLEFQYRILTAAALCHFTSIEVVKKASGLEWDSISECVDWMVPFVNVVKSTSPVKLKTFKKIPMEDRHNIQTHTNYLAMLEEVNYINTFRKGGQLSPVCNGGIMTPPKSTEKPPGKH
T1 sequence (P24864 whole entry, looked up): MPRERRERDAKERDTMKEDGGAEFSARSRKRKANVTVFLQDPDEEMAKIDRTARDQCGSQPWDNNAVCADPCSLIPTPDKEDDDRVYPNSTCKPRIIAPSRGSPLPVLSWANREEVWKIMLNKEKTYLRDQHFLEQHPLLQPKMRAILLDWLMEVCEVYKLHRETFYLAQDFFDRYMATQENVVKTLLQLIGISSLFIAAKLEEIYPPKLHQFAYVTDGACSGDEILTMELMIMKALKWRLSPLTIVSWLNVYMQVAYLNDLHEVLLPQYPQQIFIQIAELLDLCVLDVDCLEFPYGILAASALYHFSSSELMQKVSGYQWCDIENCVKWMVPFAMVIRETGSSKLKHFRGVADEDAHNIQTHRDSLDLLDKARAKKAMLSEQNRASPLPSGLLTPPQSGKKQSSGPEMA
T1 sequence (Q00526 whole entry, looked up): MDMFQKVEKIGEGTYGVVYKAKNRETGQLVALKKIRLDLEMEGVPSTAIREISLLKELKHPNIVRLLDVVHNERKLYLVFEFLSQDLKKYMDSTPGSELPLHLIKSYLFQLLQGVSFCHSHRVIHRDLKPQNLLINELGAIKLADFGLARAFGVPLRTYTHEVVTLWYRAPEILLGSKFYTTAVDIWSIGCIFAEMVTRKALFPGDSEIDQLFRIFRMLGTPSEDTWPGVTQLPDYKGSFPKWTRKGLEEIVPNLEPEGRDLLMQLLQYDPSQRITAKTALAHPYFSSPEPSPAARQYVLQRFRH

| SMILES | residual activity [1] [%] | residual activity [2] [%] | residual activity [3] [%] | residual activity [4] [%] | residual activity [5] [%] | residual activity [6] [%] | residual activity [7] [%] | residual activity [8] [%] | residual activity [9] [%] | residual activity [10] [%] | residual activity [11] [%] | residual activity [12] [%] | residual activity [13] [%] | residual activity [14] [%] | residual activity [15] [%] | residual activity [16] [%] | residual activity [17] [%] | residual activity [18] [%] | residual activity [19] [%] | residual activity [20] [%] |
| --- | --- | --- | --- | --- | --- | --- | --- | --- | --- | --- | --- | --- | --- | --- | --- | --- | --- | --- | --- | --- |
| N#Cc1cnc2cnc(NCc3cccnc3)cc2c1Nc1ccc(F)c(Cl)c1 | 21 | 11 | 22 | 11 | 123 | 97 | 71 | 46 | 93 | 100 | 3 | 1 | 49 | 36 | 93 | 79 | 62 |  |  |  |
| Cc1nc2cc3nc(-c4cccs4)cnc3cc2n1C | 109 | 99 | 106 | 99 | 107 | 93 | 82 | 102 | 109 | 102 | 101 | 108 | 86 | 101 | 89 | 95 | 67 | 91 | 109 |  |
| N#CCCc1ccc2c(c1)-c1[nH]c3ccc([N+](=O)[O-])cc3c1CC(=O)N2 | 2 | 0 | 0 | 0 | 30 | 8 |  |  | 1 | 0 | 39 | 16 | 4 | 0 |  |  |  | -1 | 0 |  |
| COc1ccc(C(=O)Nc2sc3c(c2C(N)=O)CCCC3)cc1OC | 101 | 92 | 85 | 88 | 94 | 94 | 71 | 114 | 96 | 97 | 81 | 104 | 77 | 98 | 103 | 89 | 96 | 101 | 108 | 84 |
| Cc1cccc(-c2[nH]c(C(C)(C)C)nc2-c2ccc3c(c2)OCO3)n1 | 90 | 89 | 92 | 97 | 104 | 106 | 100 | 95 |  | 98 | 88 | 92 | 91 | 97 | 100 | 69 | 33 | 83 | 88 | 101 |
| CC(C)n1cnc2/c(=N/c3cccc(Cl)c3)nc(NCCO)[nH]c21 | 44 | 8 | 8 | 1 | 92 | 58 | 45 | 7 | 63 | 24 | 38 | 25 | 64 | 21 | 0 | 37 | 7 | 3 | 0 | 8 |
| Cn1nc2c3c(cccc31)C(=O)c1ccccc1-2 | 89 | 72 | 97 | 80 | 92 | 76 | 91 | 73 | 94 | 90 | 94 | 75 | 75 | 40 | 82 | 15 | 1 | 83 | 93 | 99 |
| CN(C)CCCn1cc(C2=C(c3c[nH]c4ccccc34)C(=O)NC2=O)c2ccccc21 | 88 | 33 | 81 | 33 | 103 | 53 | 47 | 13 | 17 | 3 | 54 | 17 | 52 | 16 |  | 90 | 79 | 75 | 25 | 107 |
| Oc1c2ccccc2c2c3c(cccc13)N=N2 | 26 | 14 |  |  | 76 | 31 | 75 | 24 | 96 | 55 | 72 | 32 | 29 | 2 | 48 | 5 | 1 |  |  | 99 |
| COc1cc2ncnc(N3CCN(C(=O)Nc4ccc(Oc5ccccc5)cc4)CC3)c2cc1OC | 79 | 75 | 108 | 75 | 82 | 86 | 90 | 93 | 94 | 48 | 82 | 80 | 96 | 96 | 79 | 78 | 89 | 95 | 55 | 88 |
| CO[C@H]1C[C@@H]2CC[C@@H](C)[C@@](O)(O2)C(=O)C(=O)N2CCCC[C@H]2C(=O)O[C@H]([C@H](C)C[C@@H]2CC[C@@H](O)[C@H](OC)C2)CC(=O)[C@H](C)/C=C(\C)[C@@H](O)[C@@H](OC)C(=O)[C@H](C)C[C@H](C)/C=C/C=C/C=C/1C | 90 | 86 | 78 | 100 | 88 | 89 | 88 | 94 | 120 | 98 | 77 |  | 98 | 85 | 101 | 84 | 109 | 90 | 92 | 87 |
| Cc1cncc2cccc(S(=O)(=O)N3CCCN(C(=O)CN)C[C@H]3C)c12 | 92 | 73 | 80 | 92 | 93 | 84 | 78 | 89 | 92 | 71 | 88 | 93 | 80 | 83 |  | 83 |  | 89 | 80 |  |
| Nc1cccc(-c2cc3c(Oc4cccc(O)c4)ncnc3[nH]2)c1 | 82 | 34 | 72 | 14 | 101 | 64 | 101 | 67 | 31 | 5 | 45 | 11 | 54 | 12 | 49 | 86 | 44 | 53 | 12 | 86 |
| CO[C@@H]1[C@H](N(C)C(=O)c2ccccc2)C[C@H]2O[C@]1(C)n1c3ccccc3c3c4c(c5c6ccccc6n2c5c31)C(=O)NC4 | 76 | 67 | 76 | 54 | 87 | 81 |  | 90 | 70 | 58 | 59 | 65 | 79 | 54 | 49 | 80 | 69 | 57 | 40 | 66 |
